Screens as filed in PubChem BioAssay.
KDM4E inh: qHTS Assay for Inhibitors of Human Jumonji Domain Containing 2E (JMJD2E) | Lysine-specific demethylase 4E (Homo sapiens), B2RXH2 | JMJD2E catalytic domain, FDH-coupled NADH fluorescence (FDH is formaldehyde dehydrogenase) | Potency, µM (doses to about 57.1 µM), inactives show at the top dose activity change, negative = inhibition, actives largely listed as inhibitors | 230,000 compounds, 1.6% hits | AID 2147, 2009;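 note: potency is the fitted concentration of half-maximal effect; 0% = wells with enzyme and -100% = buffer wells without enzyme; nearly all actives have a fitted effect of over 50% in size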
PNC inhibitor: High Content Assay for Compounds that inhibit the Assembly of the Perinucleolar Compartment | PC3M PTB-GFP, PNC prevalence imaging, 16 h; active compounds read low | activity change (PNC), negative = inhibition, % at 10 µM | 140,000 compounds, 3.1% hits | AID 2417, 2010;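 active = readout at or below -70, meaning at least 70% loss of cells showing the perinucleolar compartment, a nuclear body marking cancer cells; inconclusive = readout between -30 and a set limit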;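 note: plate controls were DMSO wells for no effect and camptothecin positive control wells for full effect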
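Compounds are pinned in duplicate onto adhered PC3M cells stably expressing GFP-tagged PTB and incubated 16 h at 37 C. Cells are then fixed, nuclei stained with Hoechst, and PNC-positive cells counted.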
HPGD block: qHTS Assay for Inhibitors of HPGD (15-Hydroxyprostaglandin Dehydrogenase); 150,000 compounds, 4.3% hits; purified HPGD, NADH fluorescence kinetic, PGE2 substrate; 15-hydroxyprostaglandin dehydrogenase [NAD(+)] (Homo sapiens), P15428; Potency, µM, for inactives: at the highest dose activity change, negative = inhibition, usual class: inhibitors; note: potency is the fitted concentration of half-maximal effect
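20 nM HPGD preincubated 15 min at room temperature with compound in 50 mM Tris-HCl pH 8, 0.01% Tween 20. Started with 1 mM NAD+ and 30 uM prostaglandin E2; NADH fluorescence (360/450 nm) read 5 times over 30-s intervals, last minus first.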
ALDH1A1 inh: qHTS Assay for Inhibitors of Aldehyde Dehydrogenase 1 (ALDH1A1). Purified ALDH1A1, NADH fluorescence, propionaldehyde substrate. Potency, µM (top dose mostly 75.3 µM), inactives show top-dose activity, negative = inhibition, most hits filed as inhibitors. Aldehyde dehydrogenase 1A1 (Homo sapiens), P00352. 220,000 compounds, 7.3% hits;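 note: potency is the fitted concentration of half-maximal effect; plate controls were no enzyme wells and a reference inhibitor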
Target sequence (P00352 whole entry, looked up): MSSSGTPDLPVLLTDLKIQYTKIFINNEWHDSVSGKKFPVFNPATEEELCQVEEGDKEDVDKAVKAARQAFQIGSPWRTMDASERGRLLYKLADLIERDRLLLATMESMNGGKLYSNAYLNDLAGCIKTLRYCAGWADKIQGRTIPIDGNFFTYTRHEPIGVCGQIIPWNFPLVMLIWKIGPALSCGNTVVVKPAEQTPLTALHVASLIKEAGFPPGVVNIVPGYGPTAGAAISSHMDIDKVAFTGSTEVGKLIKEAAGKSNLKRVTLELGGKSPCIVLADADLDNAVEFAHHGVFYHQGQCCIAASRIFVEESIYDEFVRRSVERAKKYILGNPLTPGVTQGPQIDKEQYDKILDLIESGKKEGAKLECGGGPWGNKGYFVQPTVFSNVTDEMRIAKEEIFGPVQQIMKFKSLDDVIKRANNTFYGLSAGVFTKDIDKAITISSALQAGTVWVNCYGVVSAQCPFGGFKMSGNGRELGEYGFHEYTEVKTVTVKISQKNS
Starred values were filed as active, the others as inactive; ? = inconclusive; · = no result given; [ ] = another dose, or the depositor's remark. Compounds with a hit are over-represented: about 11% of the library has one in this group of screens. Unless noted, calls come from the whole dose curve; as a rule, active = well fitted inhibition curve with a large enough effect (not every such curve was filed as active); inconclusive = small, poorly fitted or top-dose-only effect, or another doubt; inactive = no such curve, though single readings can be large or run the other way. Unless noted, % is set by controls: 0 for no effect and ±100 for the full control effect.

SMILES	KDM4E inh	PNC inhibitor	HPGD block	ALDH1A1 inh
CCOC(=O)c1c(N)sc(C(=O)OCCOC)c1C	-3.8%	·	·	14.1µM*
COc1ccccc1C(=O)NC(=S)N1CCCc2ccccc21	-6.7%	-11.1	8.91µM*	3.16µM*
COc1cccc(C(=O)N2CCOCC2)c1OC	-0.5%	·	·	1.5%
Cn1c(SCCS(=O)(=O)c2ccc(Cl)cc2)nnc1-c1ccccc1	5.1%	26.7	-9.1%	?
C=CCN1C(=O)NC(c2ccc(OC)cc2)(C(F)(F)F)S/C1=C(\C#N)c1nnc(N2CCOCC2)n1-c1ccccc1 (stereo not given)	8.1%	-11.6	-12.3%	?
O=c1oc2ccccc2c(O)c1CN1CCCCC1	4.0%	-25.7	-27.1%	14.1µM*
Cc1cccc(NC(=S)NC(NC(=O)c2ccco2)C(Cl)(Cl)Cl)c1 (stereo not given)	-0.8%	?	-20.4%	?
NC(=O)C1CCN(Cc2nc3cc(C(F)(F)F)ccc3c(=O)[nH]2)CC1	-3.1%	·	·	·
CCCNC(=O)OC[C@@H]1O[C@H](CCO/N=C(\C)CCC(=O)OC[C@@H]2O[C@H](c3ccccc3)C=C[C@@H]2Oc2ccc(OC)cc2)C=C[C@@H]1Oc1ccc(OC)cc1	·	·	·	-1.9%[13.5 µM]
CN(C)c1ccc(/C=N/N=C2/NC(=O)/C(=C/c3ccc([N+](=O)[O-])cc3)S2)cc1	-5.8%	-9.1	-25.1%	25.1µM*
CC(C)Cn1c(SCC(=O)N2CCN(S(=O)(=O)c3ccccc3)CC2)nc2ccccc21	-10.6%	6.6	-9.8%	12.6µM*
O=C(Nc1ccc2oc(-c3ccccc3)nc2c1)c1ccco1	?	46.2	?	-3.9%
Cc1ccc2c(nc3s/c(=C/c4cccs4)c(=O)n32)c1C	4.7%	7.1	28.2µM*	14.1µM*
Nc1sc(-c2ccccc2)c(Cc2ccccc2)c1C(=O)O	-12.3%	·	·	10µM*
COc1ccccc1-c1cc(C(F)(F)F)nc(S(C)(=O)=O)n1	?	?	25.1µM*	-4.4%
CC1CCc2c(sc(N)c2C(=O)OC(C)C)C1 (stereo not given)	-6.0%	2.4	28.2µM*	11.2µM*
c1ccc(N2CCN(c3nc4ccccc4n4cnnc34)CC2)cc1	?	22.8	?	-10.7%
Cc1cccc(CSCCNC(=O)CCSc2ccccc2)c1	1.8%	-23.5	28.2µM*	?
CC(C)CCn1c(SCC(=O)c2ccccc2)nc2c1c(=O)[nH]c(=O)n2C	-6.1%	-6.4	-5.2%	17.8µM*
O=C(Cn1cncn1)N1CCN(c2ccc(F)cc2)CC1	-3.4%	·	·	-4.1%
O=C(CCn1c(=O)sc2ccccc21)NCc1ccc2c(c1)OCO2	1.4%	-118.9*	-8.6%	?
COC(=O)c1ccc(NC(=O)Cn2nc(C)cc2C)cc1	?	·	·	0.0%
CCOC(=O)c1sc(N(Cc2ccccc2)C(=O)COC(=O)c2ccc(O)cc2)nc1C	-25.5%	?	?	14.1µM*
COc1ccc(N(Cc2cc(=O)[nH]c3ccccc23)C(=O)c2ccco2)cc1	-29.0%	-0.9	-12.6%	14.1µM*
COCCn1c(=O)c(C)nc2cnc(Oc3ccc(OC)cc3)nc21	·	·	·	-12.3%
SMILES	KDM4E inh	PNC inhibitor	HPGD block	ALDH1A1 inh
CCCN1CCC(=O)N([C@H](CSc2ccc(OC)cc2)CC(C)C)CC1	-4.0%	·	·	·
COc1ccc(NC(=S)NNC(=O)c2cccs2)cc1	11.4%	-83.9*	-8.7%	?
Cc1ccc(OCCOc2cccc3ccc(C)nc23)c([N+](=O)[O-])c1	0.8%	·	·	14.1µM*
COc1ccc(C(=O)Oc2cc3c4c(c2)C(C)=CC(C)(C)N4C(=O)C3=O)cc1OC	-9.8%	-20.7	31.6µM*	?
NS(=O)(=O)c1ccc(NC(=S)NCC2CCCO2)cc1 (stereo not given)	0.7%	52.7	?	28.2µM*
COc1ccc(C(C)=O)cc1CSCCC(=O)O	5.6%	49.0	28.2µM*	-4.9%
NNC(=O)CS(=O)(=O)Nc1ncccn1	·	·	-7.6%	15.7%[13.5 µM]
CSc1ccc(CN2C(=O)NC3(CCCCC3)C2=O)cc1	2.3%	·	·	?
COc1ccc(CC(=O)NNC(=O)Cc2ccc(OC)cc2)cc1	2.3%	·	·	-9.4%
CCOC(=O)c1sc(=S)n(-c2ccccc2OC)c1N	-9.3%	34.5	?	3.16µM*
O=[N+]([O-])c1ccc(Sc2ncc3ccccn23)nc1	-5.9%	·	·	·
C[N+](C)(CCCOc1ccccc1)c1ccccc1	-8.0%[25.5 µM]	·	0.2%	-8.0%[20.9 µM]
CCN(C(=O)COC(=O)c1ccccc1SCC(=O)NC1CCCCCCC1)C1CCS(=O)(=O)C1 (stereo not given)	1.2%	-112.4*	?	?
CCOC(=O)NNc1ccc2nonc2c1[N+](=O)[O-]	6.31µM*	·	·	17.8µM*
CCCCCCCc1ccc(C2NC(=S)NC3=C2C(=O)c2ccccc23)cc1 (stereo not given)	-1.8%	·	·	·
O=C(NC1CCCCC1)C(=S)N1CCCC1	14.6%	·	·	6.9%
Cn1c(CNC(=O)c2ccco2)nnc1SCC(=O)Nc1c(F)cc(F)cc1Br	-10.3%	·	·	?
CCc1n[nH]c(=S)n1/N=C/c1c(C)nn(-c2ccccc2)c1Cl	-4.3%	·	·	1.6%
COc1ccc(NC(=O)CC2C(=O)N(C)C(=S)N2CCc2ccc(F)cc2)cc1 (stereo not given)	-4.8%	·	·	·
Cc1c(Cl)ccc2c(C(=O)NC(C)c3ccncc3)cc(-c3ccncc3)nc12 (stereo not given)	1.0%	·	·	1.12µM*
Cc1c(C(=O)N2CCOCC2)[nH]c2c1C(=O)CC(c1ccccc1Cl)C2 (stereo not given)	7.8%	-84.4*	-17.1%	?
CCCCC1(C)NC(=O)N(CC(=O)Nc2ccc(S(=O)(=O)N3CCOCC3)cc2)C1=O (stereo not given)	4.9%	-87.1*	-11.2%	3.16µM*
O=c1[nH]c(=S)[nH]nc1Cc1ccccc1	-1.4%	21.1	28.2µM*	?
CCN(C(=O)CSc1nc2ccccc2c(=O)n1C(C)COC)C1CCS(=O)(=O)C1 (stereo not given)	-7.6%	·	·	10.2%
CCOC(=O)C(=CNc1ccc(C(F)(F)F)cc1)C(=O)OCC	6.2%	·	·	·
SMILES	KDM4E inh	PNC inhibitor	HPGD block	ALDH1A1 inh
CCCCC#Cc1nc(N)c2ncn([C@@H]3O[C@H](C(=O)NCC)[C@@H](O)[C@H]3O)c2n1	17.7%	·	-7.2%	7.94µM*
N=C(N)c1ccc(/C=C/c2ccc(C(=N)N)cc2O)cc1	28.2µM*	·	·	-2.7%
N[C@@](CC(=O)O)(Cc1ccccc1)C(=O)O	·	·	-2.6%	-5.7%[13.5 µM]
COc1cccc(C2CCCCN(C)C2=O)c1 (stereo not given)	12.9%	·	·	6.4%
COc1ccc(CC(=O)NCc2ccc3c(c2)OCO3)cc1	-4.8%	?	-5.9%	?
CCOC(=O)C1(CCOc2ccccc2)CCN(Cc2ccc(C)o2)CC1	-1.0%	·	·	17.8µM*
CCCCCOC(=O)C1=C(C)Nc2nnnn2C1c1ccccc1Cl (stereo not given)	-11.1%	-12.7	-5.9%	2µM*
